Mcl-1 Bim block – inhibitors of Bim-Mcl-1 interaction, human; AID 1009; Q07820; Bead-based flow cytometry, Bim peptide-Mcl-1 binding; inhibition, % at 10 µM; 190,000 compounds, 0.1% hits; in the data active means inhibition above about 40%;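 further: 0% = no compound tracer wells and 100% = peptide blocker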
Target sequence (Q07820 whole entry, looked up): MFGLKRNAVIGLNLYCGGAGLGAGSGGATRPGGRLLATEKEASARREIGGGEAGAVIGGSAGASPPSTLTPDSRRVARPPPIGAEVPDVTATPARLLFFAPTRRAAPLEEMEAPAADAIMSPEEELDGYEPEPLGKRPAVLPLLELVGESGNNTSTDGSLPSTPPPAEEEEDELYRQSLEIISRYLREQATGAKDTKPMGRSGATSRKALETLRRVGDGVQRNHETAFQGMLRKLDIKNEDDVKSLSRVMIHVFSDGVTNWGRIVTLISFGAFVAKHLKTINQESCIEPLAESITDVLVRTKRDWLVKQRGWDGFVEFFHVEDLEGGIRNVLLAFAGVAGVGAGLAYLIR
Mcl1-Bid inh – Mcl-1/Bid interaction inhibition. Q07820. TR-FRET Mcl-1/Bid-Dy647 peptide binding, 1536-well. inhibition, % at 21.7 µM. 220,000 compounds, 0.97% hits. AID 1021;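 active means compounds that cut the binding signal by more than half at the single screening dose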;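 further: His-tagged Mcl-1 with europium anti-His antibody binding Bid BH3 peptide; 0% = Mcl-1 plus peptide wells and 100% = peptide-only wells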
L929 necroptosis – blocks zVAD induced death of L929 cells | AID 1377 | L929 zVAD necroptosis rescue, ATP luminescence, 24 h; with zVAD 60 µM | 220,000 compounds, 0.38% hits | viability rescue, % at 10 µM;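 active means activation, scaled between plate controls, above about 75%, limit read from the data; inactive means activation under that limit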;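 further: 0% = zVAD with DMSO and 100% = DMSO alone without zVAD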
Mcl1-Noxa inh – Mcl-1/Noxa interaction inhibition; inhibition, % at 21.7 µM; Q07820; TR-FRET Mcl-1/Noxa peptide binding, 2 h; AID 1022; 220,000 compounds, 1.5% hits;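 active means compounds that cut the protein-peptide binding signal by more than 50% relative to plate controls in a single-dose test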;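 further: His-tagged Mcl-1 with rhodamine Noxa BH3 peptide and terbium anti-His antibody; 0% = Mcl-1 plus Noxa peptide wells and 100% = peptide-only wells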
TNF death inh – TNF-alpha cell death inhibition in Jurkat FADD-/- cells | 220,000 compounds, 0.068% hits | activation (protection from cell death), % at 10 µM | Jurkat FADD-/- TNF necroptosis rescue, ATP luminescence, 24 h; 0 = TNF only, 100 = no-TNF cells;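 active means activation, meaning protection from cell death, of at least 50% relative to plate controls; inactive means activation below 50%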;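 further: necroptosis triggered by 40 ng/mL TNF-alpha added together with compound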
MCL1 BIM primary – inhibitors of human MCL1 binding to BIM-BH3 peptide. 320,000 compounds, 0.68% hits. AID 2057. GST-MCL1 / FITC-Bim-BH3 fluorescence polarization. inhibition, % at 10.9 µM. Q07820;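 active means inhibition above the mean inhibition of all tested compounds plus 3 SD, set per campaign, cut at about 40% in these data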;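 further: 0% = DMSO wells and 100% = unlabeled Bim-BH3 peptide control; higher means more loss of mP so more displacement of Bim peptide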
* = called active by the depositor. This is a sample that favours compounds with a hit; in the whole collection about 2.4% have one here.

What do the screens show for `COc1cc(C(=O)NC2(C(F)(F)F)NC(=O)N(CCCc3ccccc3)C2=O)cc(OC)c1OC` (stereo not drawn)?
Mcl-1 Bim block: -2.0; Mcl1-Bid inh: 63.8*; L929 necroptosis: 1.5; Mcl1-Noxa inh: -2.7; TNF death inh: -1.4; MCL1 BIM primary: 3.1

What do the screens show for `O=c1c(-c2cnn(-c3ccccc3)c2)coc2cc(O)ccc12`?
Mcl-1 Bim block: -6.0; Mcl1-Bid inh: 4.5; L929 necroptosis: 3.3; Mcl1-Noxa inh: 57.4*; TNF death inh: 2.0; MCL1 BIM primary: 2.9

What do the screens show for `CCOC(=O)CCC(=O)NCc1ccc2c(c1)cc(C)n2C`?
Mcl-1 Bim block: 2.0; Mcl1-Bid inh: -32.2; L929 necroptosis: 1.9; Mcl1-Noxa inh: 6.3; TNF death inh: -1.5; MCL1 BIM primary: 44.1*

What do the screens show for `COc1ccc(-n2nc3cc(C)c(N)c(Br)c3n2)cc1`?
Mcl-1 Bim block: 2.0; Mcl1-Bid inh: -28.1; L929 necroptosis: -0.2; Mcl1-Noxa inh: 88.9*; TNF death inh: -3.8; MCL1 BIM primary: 8.1

Results for NC(=O)/C(=C/c1ccco1)NC(=O)c1ccc(Br)o1 ?
L929 necroptosis: -0.1; TNF death inh: -1.5; MCL1 BIM primary: 40.2*

What do the screens show for `CCN(CC)CCN(C(=O)c1cc2c(ccc3ccccc32)oc1=O)c1nc2cc3c(cc2s1)OCCO3`?
MCL1 BIM primary: 5.1

Results for CCCOc1ccc(C(=O)NCCC(=O)NCCCC(=O)OCC)cc1 ?
Mcl-1 Bim block: 3.0; Mcl1-Bid inh: -21.3; L929 necroptosis: 0.6; TNF death inh: 1.7; MCL1 BIM primary: 1.1

Results for O=C(O)CCCN1C(=O)/C(=C/c2ccncc2)SC1=S ?
Mcl1-Bid inh: -43.4; L929 necroptosis: -0.3; Mcl1-Noxa inh: -24.4; TNF death inh: 5.0; MCL1 BIM primary: 0.4

What do the screens show for `Cc1ccc(OCC(O)CN2CCN(c3ccccn3)CC2)c(C)c1` (stereo not drawn)?
Mcl-1 Bim block: 0.0; Mcl1-Bid inh: 27.4; L929 necroptosis: 3.7; Mcl1-Noxa inh: 50.6*; TNF death inh: 0.6; MCL1 BIM primary: 2.6

What do the screens show for `CC(NC(=O)c1cccc(OC2CCN(C3CCN(C)CC3)CC2)c1)c1ccccc1` (stereo not drawn)?
MCL1 BIM primary: 1.4

Results for Cc1c(NC(=O)COC(=O)c2cc(-c3ccc(-c4ccccc4)cc3)nc3ccccc23)c(=O)n(-c2ccccc2)n1C ?
Mcl-1 Bim block: -4.0; Mcl1-Bid inh: 81.7*; L929 necroptosis: 0.9; Mcl1-Noxa inh: 21.0; TNF death inh: -0.3; MCL1 BIM primary: -1.2

Results for O=C(NCCc1ccccc1F)C1CCC(=O)N(CCCN2CCCC2=O)C1 (stereo not drawn) ?
MCL1 BIM primary: -7.2

How did Cc1ccc(O)c(CP(=O)(c2ccccc2)c2ccccc2)c1 do in these assays?
Mcl-1 Bim block: 16.0; Mcl1-Bid inh: -19.7; L929 necroptosis: 0.5; Mcl1-Noxa inh: -0.6; TNF death inh: 1.2; MCL1 BIM primary: 4.7

How did Cc1cc(N)n(-c2ccc3ccccc3c2)n1 do in these assays?
Mcl-1 Bim block: 0.0; Mcl1-Bid inh: 96.4*; L929 necroptosis: -0.1; Mcl1-Noxa inh: -8.7; TNF death inh: -19.3; MCL1 BIM primary: 7.3

Results for COc1cc(OC)cc(C(=O)N2CCC(N3CCN(c4ccccc4OC)CC3)CC2)c1 ?
Mcl-1 Bim block: -4.0; Mcl1-Bid inh: 57.2*; L929 necroptosis: -0.6; Mcl1-Noxa inh: 13.8; TNF death inh: -0.3; MCL1 BIM primary: -1.0

What do the screens show for `CCN(CC)S(=O)(=O)c1cccc(N=NC2=C(O)CCCC2=O)c1`?
Mcl-1 Bim block: -1.0; Mcl1-Bid inh: -20.7; L929 necroptosis: 0.5; Mcl1-Noxa inh: 33.6; TNF death inh: -1.1; MCL1 BIM primary: 5.1

What do the screens show for `O=C(CN(C(=O)c1csnn1)c1ccc(F)cc1)NCCc1ccccc1`?
MCL1 BIM primary: 3.4

Results for COc1ccc(NC(=O)c2cc(-c3ccc(C)o3)nc3ccccc23)c(OC)c1 ?
MCL1 BIM primary: 7.2

Results for Cc1ccsc1C(=O)OCC(=O)N1CCOCC1 ?
Mcl-1 Bim block: -5.0; Mcl1-Bid inh: 66.7*; L929 necroptosis: 1.5; Mcl1-Noxa inh: 2.0; TNF death inh: 2.3; MCL1 BIM primary: 2.6

What do the screens show for `Cn1c(C(C#N)C2=C(Cl)C(=O)N(c3ccccc3)C2=O)nc2ccccc21` (stereo not drawn)?
Mcl-1 Bim block: -4.0; Mcl1-Bid inh: -9.5; L929 necroptosis: 4.6; TNF death inh: -2.4; MCL1 BIM primary: 42.0*

How did CSCCC(NC(=O)c1ccco1)C(=O)OCC(=O)N1c2ccccc2NC(=O)C1(C)C (stereo not drawn) do in these assays?
MCL1 BIM primary: 3.1

Results for COC(C(=O)Nc1ccnn1C1CCN(Cc2cnn(C(C)C)c2)CC1)c1ccccc1 (stereo not drawn) ?
MCL1 BIM primary: -10.4

How did O=C(NC(=S)Nc1ccc(-c2ccc(CO)o2)cc1)c1cccs1 do in these assays?
Mcl-1 Bim block: -3.0; Mcl1-Bid inh: -20.4; L929 necroptosis: 5.2; Mcl1-Noxa inh: 63.2*; TNF death inh: 2.6; MCL1 BIM primary: -0.2

Results for CN1C(=O)/C(=C2\SC(=S)N(CCCCCC(=O)O)C2=O)c2ccccc21 ?
Mcl1-Bid inh: 96.0*; L929 necroptosis: -1.5; Mcl1-Noxa inh: 113.3*; TNF death inh: -3.8; MCL1 BIM primary: 3.9

How did O=C(O)CCCCCN1C(=O)/C(=C\c2ccc(-c3ccc(Cl)cc3)o2)SC1=S do in these assays?
Mcl1-Bid inh: 89.7*; L929 necroptosis: -1.4; Mcl1-Noxa inh: 105.2*; TNF death inh: -1.7; MCL1 BIM primary: -3.1

Results for O=C(N/N=C(\CC(=O)c1cccs1)C(F)(F)F)c1ccncc1 ?
Mcl1-Bid inh: 65.5*; L929 necroptosis: 0.7; Mcl1-Noxa inh: 40.4; TNF death inh: -0.2; MCL1 BIM primary: 2.9

What do the screens show for `O=C(N/N=C/c1c[nH]c2ccccc12)c1cc(Cl)ccc1O`?
MCL1 BIM primary: 8.5

How did CN(C)c1ccnc2sc(C(N)=O)c(N)c12 do in these assays?
Mcl-1 Bim block: 0.0; Mcl1-Bid inh: 96.6*; L929 necroptosis: 63.5; Mcl1-Noxa inh: -2.4; TNF death inh: 3.4; MCL1 BIM primary: 10.5

How did CN(C(=O)c1ccc(C#N)cc1)c1nnc(-c2cnccn2)s1 do in these assays?
Mcl1-Bid inh: 85.5*; L929 necroptosis: 0.9; Mcl1-Noxa inh: 38.2; TNF death inh: 0.4; MCL1 BIM primary: 1.4
